# Assay results as given in PubChem BioAssay (NCATS).
# Inconclusive results are not listed. Entries that show only a call come without a potency. Activity calls are given as the source filed them. Unless noted, calls come from the whole dose curve; as a rule, active = well fitted inhibition curve with a large enough effect; inconclusive = small, poorly fitted or top-dose-only effect; inactive = flat fitted curve, though single readings scatter.
# What was measured:
# [1] = qHTS drug screen for cell cycle checkpoint inhibitors in PARPi-resistant BRCA-mutant ovarian cancer cell lines. (AID 1963452; calls by dose curve); conditions: PEO1/OlaR viability, CellTiter-Glo luminescence, 96 h, stronger effect = lower value
# Procedure, shortened: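 PEO1, PEO4 and PEO1/OlaR ovarian cancer cells, 600 per well, exposed 96 h at 37C to a dilution series. Viability read by CellTiter-Glo luminescence, normalized to DMSO and empty wells; activity summarized as Z-AUC.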
# [2] = qHTS for identification of novel therapeutic agents for treatment of microphthalmiaassociated transcription factor (MiT) renal cell carcinoma (RCC) (AID 1963991; calls by dose curve; note: potency is the fitted concentration of half-maximal effect); conditions: CellTiter-Glo, 48 h; for z-score: stronger effect = lower value
# Procedure, shortened: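 Viability of three TFE3-fusion renal carcinoma lines measured by CellTiter-Glo after 48 h treatment with each of 1912 compounds at 11 concentrations. Responses scaled between DMSO (100%) and empty wells (0%) before curve fitting.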
# [3] = qHTS profiling for inhibitors of Plasmodium falciparum proliferation (AID 504749); note: nearly all actives have a fitted effect of over 60% in size; note: potency is the fitted concentration of half-maximal effect; conditions: P. falciparum in erythrocytes, SYBR Green DNA, 72 h, at 28.7 µM (top of the series)
# Procedure, shortened: (§1)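 Readout was DNA-dye fluorescence from lysed cultures, ex 485/em 535 nm. Parasitized red cells had grown 72 h with compound; data scaled between 0.29 uM artemisinin and DMSO wells and corrected using vehicle-only plates.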
# [4] = tested on: 3D7; assay: as above; conditions: P. falciparum in erythrocytes, SYBR Green DNA, 72 h; series mostly up to 28.7 µM
# Procedure, shortened: as §1
# [5] = tested on: 7G8; assay: as above; conditions: P. falciparum in erythrocytes, SYBR Green DNA, 72 h; series mostly up to 28.7 µM
# Procedure, shortened: as §1
# [6] = tested on: ATS95; assay: as above; conditions: P. falciparum in erythrocytes, SYBR Green DNA, 72 h; series mostly up to 28.7 µM
# Procedure, shortened: as §1
# [7] = tested on: C2A; assay: as above; conditions: P. falciparum in erythrocytes, SYBR Green DNA, 72 h; series mostly up to 28.7 µM
# Procedure, shortened: as §1
# [8] = tested on: CP185; assay: as above; conditions: P. falciparum in erythrocytes, SYBR Green DNA, 72 h; series mostly up to 28.7 µM
# Procedure, shortened: as §1
# [9] = tested on: CP192; assay: as above; conditions: P. falciparum in erythrocytes, SYBR Green DNA, 72 h; series mostly up to 28.7 µM
# Procedure, shortened: as §1
# [10] = tested on: CP201; assay: as above; conditions: P. falciparum in erythrocytes, SYBR Green DNA, 72 h; series mostly up to 28.7 µM
# Procedure, shortened: as §1
# [11] = tested on: AA1029; assay: as above; conditions: P. falciparum in erythrocytes, SYBR Green DNA, 72 h; series mostly up to 28.7 µM
# Procedure, shortened: as §1
# [12] = tested on: AS120; assay: as above; conditions: P. falciparum in erythrocytes, SYBR Green DNA, 72 h; series mostly up to 28.7 µM
# Procedure, shortened: as §1
# [13] = tested on: ATS189; assay: as above; conditions: P. falciparum in erythrocytes, SYBR Green DNA, 72 h; series mostly up to 28.7 µM
# Procedure, shortened: as §1
# [14] = tested on: CP191; assay: as above; conditions: P. falciparum in erythrocytes, SYBR Green DNA, 72 h; series mostly up to 28.7 µM
# Procedure, shortened: as §1
# [15] = tested on: CP194; assay: as above; conditions: P. falciparum in erythrocytes, SYBR Green DNA, 72 h; series mostly up to 28.7 µM
# Procedure, shortened: as §1
# [16] = measured here: PEO1 parental Z-AUC
# [17] = TFE3-RCC UOK109 viability, measured here: UOK109 Z-AUC
# [18] = TFE3-RCC viability, measured here: UOK124 Z-AUC
# [19] = TFE3-RCC viability, measured here: UOK145 Z-AUC
compound,measurement,setting,value
Cc1c(C)c2c(c(C)c1O)CCC(C)(COc1ccc(CC3SC(=O)NC3=O)cc1)O2 (stereo not drawn),Z-AUC,[1],0.635 (inactive)
same,Z-AUC,[1]; [16],0.564
same,Z-AUC,[1]; measured here: PEO4 Z-AUC,0.844
same,z-score,[2]; [17],0.729
same,z-score,[2]; [18],0.103
same,z-score,[2]; [19],-0.301
same,"activity, negative = inhibition",[3]; parasite line A,-7.46% (inactive)
same,Potency,[4],inactive
same,Potency,[5],10 µM (active)
same,Potency,[6],inactive
same,Potency,[7],inactive
same,Potency,[8],inactive
same,Potency,[9],inactive
same,outcome,[10],inactive
NCCc1ccc(O)c(O)c1,Z-AUC,[1],0.293 (inactive)
same,Z-AUC,[1]; [16],0.902
same,Z-AUC,[1]; measured here: PEO4 Z-AUC,0.891
same,z-score,[2]; [17],0.759
same,z-score,[2]; [18],0.079
same,z-score,[2]; [19],0.506
same,"activity, negative = inhibition",[3]; parasite line A,-7.96% (inactive)
same,"activity, negative = inhibition",[3]; parasite line B,1.48% (inactive)
same,Potency,[4],inactive
same,Potency,[5],inactive
same,Potency,[11],inactive
same,Potency,[12],inactive
same,Potency,[13],inactive
same,Potency,[7],inactive
same,Potency,[8],inactive
same,Potency,[14],inactive
same,Potency,[9],inactive
same,Potency,[15],inactive
same,outcome,[10],inactive
Cc1[nH]c(=O)c(C#N)cc1-c1ccc2nccn2c1,Z-AUC,[1],-0.546 (inactive)
same,Z-AUC,[1]; [16],-0.575
same,Z-AUC,[1]; measured here: PEO4 Z-AUC,-0.131
same,"activity, negative = inhibition",[3]; parasite line A,5.44% (inactive)
same,"activity, negative = inhibition",[3]; parasite line B,15.3% (inactive)
same,Potency,[4],inactive
same,Potency,[5],inactive
same,Potency,[11],inactive
same,Potency,[12],inactive
same,Potency,[13],inactive
same,Potency,[6],inactive
same,Potency,[7],inactive
same,Potency,[8],inactive
same,Potency,[14],inactive
same,Potency,[9],inactive
same,Potency,[15],inactive
same,outcome,[10],inactive
OC(CCN1CCCCC1)(c1ccccc1)C1CC2C=CC1C2 (stereo not drawn),Z-AUC,[1],-0.614 (inactive)
same,Z-AUC,[1]; [16],-0.36
same,Z-AUC,[1]; measured here: PEO4 Z-AUC,-0.607
same,z-score,[2]; [17],0.676
same,z-score,[2]; [18],0.56
same,z-score,[2]; [19],0.997
Oc1ccc(C2CNCCc3c2cc(O)c(O)c3Cl)cc1 (stereo not drawn),Z-AUC,[1],1.23 (inactive)
same,Z-AUC,[1]; [16],1.1
same,Z-AUC,[1]; measured here: PEO4 Z-AUC,1
same,z-score,[2]; [17],0.257
same,z-score,[2]; [18],0.218
same,z-score,[2]; [19],0.231
same,Potency,[4],inactive
same,Potency,[11],inactive
same,Potency,[12],inactive
same,Potency,[13],inactive
same,Potency,[6],inactive
same,Potency,[7],inactive
same,Potency,[8],inactive
same,Potency,[14],inactive
same,Potency,[9],inactive
same,Potency,[15],inactive
same,outcome,[10],inactive
CC(=O)Oc1ccccc1C(=O)O,Z-AUC,[1],0.925 (inactive)
same,Z-AUC,[1]; [16],0.885
same,Z-AUC,[1]; measured here: PEO4 Z-AUC,1.16
same,"activity, negative = inhibition",[3]; parasite line A,3.3% (inactive)
same,"activity, negative = inhibition",[3]; parasite line B,6.15% (inactive)
same,Potency,[4],inactive
same,Potency,[5],inactive
same,Potency,[11],inactive
same,Potency,[12],inactive
same,Potency,[13],inactive
same,Potency,[6],inactive
same,Potency,[7],inactive
same,Potency,[8],inactive
same,Potency,[14],inactive
same,Potency,[9],inactive
same,Potency,[15],inactive
same,outcome,[10],inactive
C#Cc1cccc(Nc2ncnc3cc(OCCOC)c(OCCOC)cc23)c1,Z-AUC,[1],-0.425 (inactive)
same,Z-AUC,[1]; [16],-1.02
same,Z-AUC,[1]; measured here: PEO4 Z-AUC,-0.978
same,Potency,"[2]; TFE3-RCC UOK109 viability, active = Z-AUC below -0.8 in all three lines",0.0526 µM (active)
same,z-score,[2]; [17],-2.56
same,z-score,[2]; [18],-1.06
same,z-score,[2]; [19],-1.55
same,Potency,[4],8.91 µM (active)
same,Potency,[5],11.2 µM (active)
same,Potency,[11],8.91 µM (active)
same,Potency,[12],11.2 µM (active)
same,Potency,[8],inactive
same,Potency,[9],inactive
